Reference: PubChem BioAssay (EPA / NIEHS)
Calls of active or inactive are those of the source. The calls were made as follows: active = hit-call score of the fitted dose curve at least 0.9, where 1 is the maximum; inactive = score below 0.9.

Legend:
[1] = read-out: Interleukin-1 alpha (IL1a), IL1A (gene 3552); test: BSK_KF3CT_IL1a: BioMAP Diversity Plus: KF3CT Assay for Interleukin-1 alpha (IL1a) Biomarker Activity (AID 2283070); conditions: primary human keratinocytes with fibroblasts; actives raise or lower the signal
How it was run: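 Readout is IL-1a level by ELISA, compared bidirectionally with DMSO as baseline. Cells: human keratinocytes co-cultured with foreskin fibroblasts, harvested 24 h post-dose.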

[2] = read-out: TIMP metallopeptidase inhibitor 2 (TIMP2), TIMP2 (gene 7077); test: BSK_KF3CT_TIMP2: BioMAP Diversity Plus: KF3CT Assay for TIMP metallopeptidase inhibitor 2 (TIMP2) Biomarker Activity (AID 2283071); conditions: primary human keratinocytes with fibroblasts; actives raise or lower the signal
How it was run: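 Measurements come from ELISA detection of TIMP-2 at 24 hours in a dosed human keratinocyte and foreskin fibroblast co-culture. DMSO serves as negative control and baseline.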

[3] = read-out: Transforming growth factor beta 1 (TGFb1), TGFB1 (gene 7040); test: BSK_KF3CT_TGFb1: BioMAP Diversity Plus: KF3CT Assay for Transforming growth factor beta 1 (TGFb1) Biomarker Activity (AID 2283072); conditions: primary human keratinocytes with fibroblasts; actives raise or lower the signal
How it was run: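 TGF-b1 ELISA on a 24 h dosed co-culture of human keratinocytes and foreskin fibroblasts; cytotoxicity tracked in parallel cultures by SRB staining.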

[4] = read-out: C-C motif chemokine 2 (Homo sapiens) (UniProt P13500); test: BSK_KF3CT_MCP1: BioMAP Diversity Plus: KF3CT Assay for Monocyte Chemoattractant Protein 1 (MCP1/CCL2) Biomarker Activity (AID 2283073); conditions: primary human keratinocytes with fibroblasts; actives raise or lower the signal
How it was run: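 Keratinocytes and foreskin fibroblasts were co-cultured, dosed with chemical, and sampled 24 h later. MCP-1 was quantified by ELISA, and the endpoint was analyzed with bidirectional fitting using DMSO as negative control.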

[5] = read-out: Matrix Metallopeptidase 9 (MMP9), MMP9 (gene 4318); test: BSK_KF3CT_MMP9: BioMAP Diversity Plus: KF3CT Assay for Matrix Metallopeptidase 9 (MMP9) Biomarker Activity (AID 2283074); conditions: primary human keratinocytes with fibroblasts; actives raise or lower the signal
How it was run: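 Values come from bidirectional fitting relative to DMSO of MMP-9 levels, which were measured by ELISA. Measurements were taken 24 h after chemical dosing of a keratinocyte and foreskin fibroblast co-culture.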

[6] = read-out: urokinase plasminogen activator (uPA), PLAU (gene 5328); test: BSK_KF3CT_uPA: BioMAP Diversity Plus: KF3CT Assay for urokinase plasminogen activator (uPA) Biomarker Activity (AID 2283075); conditions: primary human keratinocytes with fibroblasts; actives raise or lower the signal
How it was run: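 Values derive from bidirectional fitting against DMSO controls. Keratinocyte/foreskin fibroblast co-cultures received chemical; 24 h later uPA was detected by ELISA, with SRB total-protein staining in parallel wells for overt cytotoxicity.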

CD40, CD40 (gene 958) [7] = test: BSK_LPS_CD40: BioMAP Diversity Plus: LPS Assay for CD40 Biomarker Activity (AID 2283076); conditions: primary human HUVEC with PBMC; actives raise or lower the signal
How it was run: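 CD40 signal, measured by ELISA, is fitted in both directions relative to DMSO vehicle. The system is an LPS-driven human vascular primary co-culture of endothelial cells and PBMC, sampled 24 h after compound addition.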

[8] = read-out: E-selectin (Homo sapiens) (UniProt P16581); test: BSK_LPS_Eselectin: BioMAP Diversity Plus: LPS Assay for Eselectin Biomarker Activity (AID 2283077); conditions: primary human HUVEC with PBMC; actives raise or lower the signal
How it was run: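 Signal of E-selectin, detected by ELISA, served as the endpoint; cells were umbilical vein endothelium with PBMC, read 24 h after treatment. DMSO defined baseline, and both increases and decreases were fitted.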

[9] = read-out: Interleukin-8 (IL8), CXCL8 (gene 3576); test: BSK_LPS_IL8: BioMAP Diversity Plus: LPS Assay for Interleukin-8 (IL8) Biomarker Activity (AID 2283078); conditions: primary human HUVEC with PBMC; actives raise or lower the signal
How it was run: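 Endothelial cells and PBMC from human donors are co-cultured, treated with chemicals and LPS, then assayed for IL-8 by ELISA after 24 h. Parallel SRB staining (0.1% SRB after 10% TCA fixation, 560 nm) flags cytotoxicity.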

[10] = BSK_LPS_SRB: Viability Assessment in the BioMAP Diversity Plus: LPS Assay (AID 2283079); conditions: primary human HUVEC with PBMC;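 also: total protein by sulforhodamine B absorbance as a cytotoxicity measure; measured one day after compound addition; fitted in both directions against DMSO so loss or gain of signal counts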
How it was run: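 Overt cytotoxicity was gauged by sulforhodamine B total-protein staining in a primary human vascular endothelial and mononuclear cell co-culture 24 h post-dosing. Activity was fitted in both directions relative to DMSO.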

[11] = read-out: Interleukin-1 alpha (IL1a), IL1A (gene 3552); test: BSK_LPS_IL1a: BioMAP Diversity Plus: LPS Assay for Interleukin-1 alpha (IL1a) Biomarker Activity (AID 2283080); conditions: primary human HUVEC with PBMC; actives raise or lower the signal
How it was run: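 Measured: IL-1 alpha via ELISA at 24 h in LPS-activated human umbilical vein endothelium–PBMC co-culture. Baseline: DMSO, bidirectional fitting.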

[12] = read-out: Monocyte Chemoattractant Protein-1 (MCP1), CCL2 (gene 6347); test: BSK_LPS_MCP1: BioMAP Diversity Plus: LPS Assay for Monocyte Chemoattractant Protein-1 (MCP1) Biomarker Activity (AID 2283081); conditions: primary human HUVEC with PBMC; actives raise or lower the signal
How it was run: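 LPS-stimulated HUVEC/PBMC co-culture; chemical, 24 h; MCP-1 by ELISA; bidirectional fit vs DMSO; cytotoxicity via SRB (0.1% stain, 10% TCA fix, 560 nm) in parallel wells.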

[13] = BSK_LPS_PGE2: BioMAP Diversity Plus: LPS Assay for Prostaglandin E2 (PGE2) Biomarker Activity (AID 2283082); conditions: primary human HUVEC with PBMC; actives raise or lower the signal
How it was run: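 Primary human endothelial cells and blood mononuclear cells, co-cultured with LPS, receive test chemical; PGE2 ELISA follows at 24 h, with SRB-stained parallel cultures flagging cytotoxicity.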

[14] = read-out: Macrophage colony-stimulating factor (MCSF), CSF1 (gene 1435); test: BSK_LPS_MCSF: BioMAP Diversity Plus: LPS Assay for Macrophage colony-stimulating factor (MCSF) Biomarker Activity (AID 2283083); conditions: primary human HUVEC with PBMC; actives raise or lower the signal
How it was run: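 Compound is added to a human vascular primary co-culture of umbilical vein endothelium and blood mononuclear cells. After 24 h, M-CSF is quantified by ELISA. Signal changes are fitted in both directions against DMSO.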

[15] = read-out: Tissue Factor, F3 (gene 2152); test: BSK_LPS_TissueFactor: BioMAP Diversity Plus: LPS Assay for Tissue Factor Biomarker Activity (AID 2283084); conditions: primary human HUVEC with PBMC; actives raise or lower the signal
How it was run: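 In this co-culture system of umbilical vein endothelium with PBMC, stimulated with LPS, cell-surface CD142 is detected by ELISA at 24 h. Endpoint values derive from bidirectional fitting, DMSO serving as baseline.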

[16] = read-out: Tumor necrosis factor (Homo sapiens) (UniProt P01375); test: BSK_LPS_TNFa: BioMAP Diversity Plus: LPS Assay for Tumour Necrosis Factor alpha (TNFa) Biomarker Activity (AID 2283085); conditions: primary human HUVEC with PBMC; actives raise or lower the signal
How it was run: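 ELISA-based TNFa endpoint in a human endothelial–PBMC co-culture sampled 24 h post-exposure. Curves were fitted in both directions using DMSO as baseline of activity.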

[17] = read-out: Vascular cell adhesion molecule 1 (VCAM1), VCAM1 (gene 7412); test: BSK_LPS_VCAM1: BioMAP Diversity Plus: LPS Assay for Vascular cell adhesion molecule 1 (VCAM1) Biomarker Activity (AID 2283086); conditions: primary human HUVEC with PBMC; actives raise or lower the signal
How it was run: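 Measured by ELISA: VCAM-1 in LPS-activated HUVEC/PBMC co-cultures 24 h after treatment. Values reflect bidirectional fitting with DMSO as baseline.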

CD38, CD38 (gene 952) = test: BSK_SAg_CD38: BioMAP Diversity Plus: SAg Assay for CD38 Biomarker Activity (AID 2283087); conditions: primary human HUVEC with PBMC; actives raise or lower the signal
How it was run: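 Measures CD38 on a human endothelial/PBMC co-culture driven by SEB and TSST-1, 24 h after compound exposure, using ELISA with fluorescence detection; DMSO defines baseline for bidirectional curve fitting.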

CD40, CD40 (gene 958) [18] = test: BSK_SAg_CD40: BioMAP Diversity Plus: SAg Assay for CD40 Biomarker Activity (AID 2283088); conditions: primary human HUVEC with PBMC; actives raise or lower the signal
How it was run: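 Fluorescence ELISA read-out of CD40 from umbilical vein endothelium plus peripheral blood mononuclear cells, sampled 24 h after dosing. Values come from bidirectional curve fitting with DMSO as baseline.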

CD69, CD69 (gene 969) = test: BSK_SAg_CD69: BioMAP Diversity Plus: SAg Assay for CD69 Biomarker Activity (AID 2283089); conditions: primary human HUVEC with PBMC; actives raise or lower the signal
How it was run: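 HUVEC co-cultured with PBMC were dosed with chemical, and CD69 was measured by ELISA with fluorescence read-out 24 h later. Bidirectional curve fitting used DMSO as negative control and activity baseline.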

Measured: outcome

Sequence of Tumor necrosis factor (Homo sapiens) (P01375 whole entry, looked up): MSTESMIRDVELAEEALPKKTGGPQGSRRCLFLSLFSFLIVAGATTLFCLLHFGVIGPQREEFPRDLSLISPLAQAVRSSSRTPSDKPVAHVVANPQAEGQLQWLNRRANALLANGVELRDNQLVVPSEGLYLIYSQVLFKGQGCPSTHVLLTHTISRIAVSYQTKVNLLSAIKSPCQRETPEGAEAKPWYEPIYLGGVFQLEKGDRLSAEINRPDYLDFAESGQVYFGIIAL
Sequence of E-selectin (Homo sapiens) (P16581 whole entry, looked up): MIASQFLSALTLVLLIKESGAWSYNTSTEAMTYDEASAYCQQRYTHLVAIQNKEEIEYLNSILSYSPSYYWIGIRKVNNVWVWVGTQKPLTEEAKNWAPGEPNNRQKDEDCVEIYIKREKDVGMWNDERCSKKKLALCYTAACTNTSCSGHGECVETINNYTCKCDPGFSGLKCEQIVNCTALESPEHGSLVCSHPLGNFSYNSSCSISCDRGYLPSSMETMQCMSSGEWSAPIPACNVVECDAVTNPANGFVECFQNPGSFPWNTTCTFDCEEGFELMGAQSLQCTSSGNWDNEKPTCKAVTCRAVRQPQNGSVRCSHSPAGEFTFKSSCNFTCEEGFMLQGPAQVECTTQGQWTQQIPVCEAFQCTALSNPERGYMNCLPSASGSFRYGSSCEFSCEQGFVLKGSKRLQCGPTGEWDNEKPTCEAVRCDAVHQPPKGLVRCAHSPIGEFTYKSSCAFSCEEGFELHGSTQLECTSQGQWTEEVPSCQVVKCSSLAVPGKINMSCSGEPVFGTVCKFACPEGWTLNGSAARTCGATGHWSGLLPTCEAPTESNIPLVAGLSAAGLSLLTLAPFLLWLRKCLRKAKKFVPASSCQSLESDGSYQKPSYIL

O=[N+]([O-])c1ccc(Cl)c(Cl)c1
inactive: [1] | [2] | [3] | [4] | [5] | [6] | CD40, CD40 (gene 958) [7] | [8] | [9] | [10] | [11] | [12] | [13] | [14] | [15] | [16] | [17] | CD38, CD38 (gene 952) | CD40, CD40 (gene 958) [18] | CD69, CD69 (gene 969)

c1cc2c3c(cccc3c1)CC2
inactive: [1] | [2] | [3] | [4] | [5] | [6] | CD40, CD40 (gene 958) [7] | [8] | [9] | [10] | [11] | [12] | [13] | [14] | [15] | [17] | CD38, CD38 (gene 952) | CD40, CD40 (gene 958) [18] | CD69, CD69 (gene 969)

CCOP(=S)(OCC)SCSCC
inactive: [1] | [2] | [3] | [4] | [5] | [6] | CD40, CD40 (gene 958) [7] | [8] | [9] | [10] | [11] | [12] | [13] | [15] | [16] | [17] | CD38, CD38 (gene 952) | CD40, CD40 (gene 958) [18] | CD69, CD69 (gene 969)

CCCCN(CCCC)N=O
inactive: [1] | [2] | [3] | [4] | [5] | [6] | CD40, CD40 (gene 958) [7] | [8] | [9] | [10] | [11] | [12] | [13] | [15] | [16] | [17] | CD38, CD38 (gene 952) | CD40, CD40 (gene 958) [18] | CD69, CD69 (gene 969)
